# Nrf2 block – inhibitors of Nrf2 signaling; A549 ARE-Fluc reporter, luciferase luminescence, 18-24 h; Potency, µM (titrated, usually from 46 µM), inactives show at the highest dose activity change, negative = inhibition, actives largely listed as inhibitors; AID 504444; 360,000 tested, 2.1% active; further: potency means the concentration at half of the fitted maximal effect; on the % scale 0 is the no-effect control and ±100 the full control effect; nearly all actives have a fitted effect of over 60% in size
#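 Quantitative HTS in A549 cells stably bearing an antioxidant response element-firefly luciferase construct. Inhibition of Nrf2-driven transcription was scored by luminescence after 18-24 h of compound exposure at 37 °C.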
# A549 viability – A549 cytotoxicity, counter-screen for Nrf2 inhibitors; 390,000 tested, 0.16% active; Potency, µM (titrated, usually from 46 µM), for the others: top-dose activity change, negative = cytotoxicity, usual class: inhibitors; AID 504648; A549 ARE-Fluc cells, CellTiter-Fluor viability, 18-24 h; further: potency means the concentration at half of the fitted maximal effect; on the % scale 0 is the no-effect control and ±100 the full control effect
#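 A549 ARE_Fluc cells in 5% FBS OPTI-MEM were exposed to compounds in concentration-response for 18-24 h at 37 deg C. Viability was read by CellTiter-Fluor fluorescence (Ex 405/Em 525) after 30 min, before the luciferase read.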
# Nrf2 ARE act – activates Nrf2 signaling; AREc32 ARE-luciferase reporter (MCF7-derived line), luminescence, 24 h; Potency, µM (series often up to 46.1 µM), for the others: top-dose activation, most hits filed as activators; 410,000 tested, 0.31% active; AID 624171; further: potency means the concentration at half of the fitted maximal effect; % of control where 0% means no effect; nearly all actives have a fitted effect of over 65% in size
#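 Steps: seed AREc32_Fluc cells (1000/well, 5% FBS OPTI-MEM); incubate overnight at 37 deg C; add 23 nL compound; incubate 24 hr; add Steady-Glo; hold 30 min RT; read luminescence.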
# LDHA block – blocks human lactate dehydrogenase A; purified LDHA, NADH/diaphorase-resazurin fluorescence; stronger effect = lower value; 480,000 tested, 0.15% active; AID 1347041; activity change, % (values are at about 110 or 230 µM); in the data active means activity change below about -30%; inconclusive means mostly about -25% to -30%;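 further: plate controls were DMSO wells for no effect and wells without enzyme for full effect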
#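 Human LDH5 at 2 nM final in Tris HCl pH 7.4 with 0.06 mM NADH and 0.2 mM pyruvate, reacted 5 minutes at room temperature. Remaining NADH coupled via diaphorase/resazurin; resorufin fluorescence read at 0 and 20 minutes, normalized to enzyme-free and DMSO wells.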
# ERG-DNA inh – ERG Ets/DNA interaction inhibition | Potency, µM (titrated, usually from 76.9 µM), for inactives: at the highest dose FP activity, negative = inhibition, actives largely listed as inhibitors | P11308 | fluorescence polarization, His-ERG Ets domain / labelled DNA | 370,000 tested, 0.028% active; active means well fitted inhibition curve with a large enough effect in the polarisation, with a control signal flat; inconclusive means small, poorly fitted or top-dose-only effect, or effect the other way, or a change in a side signal; inactive means no such curve, though single readings can be large or run the other way; the % refers to the polarisation;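 further: polarization taken with two DNA probes labelled with fluorescein and Texas red; potency means the concentration at half of the fitted maximal effect; % of control where 0% means no effect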
# Target sequence (P11308 whole entry, looked up, the tested form may be a part): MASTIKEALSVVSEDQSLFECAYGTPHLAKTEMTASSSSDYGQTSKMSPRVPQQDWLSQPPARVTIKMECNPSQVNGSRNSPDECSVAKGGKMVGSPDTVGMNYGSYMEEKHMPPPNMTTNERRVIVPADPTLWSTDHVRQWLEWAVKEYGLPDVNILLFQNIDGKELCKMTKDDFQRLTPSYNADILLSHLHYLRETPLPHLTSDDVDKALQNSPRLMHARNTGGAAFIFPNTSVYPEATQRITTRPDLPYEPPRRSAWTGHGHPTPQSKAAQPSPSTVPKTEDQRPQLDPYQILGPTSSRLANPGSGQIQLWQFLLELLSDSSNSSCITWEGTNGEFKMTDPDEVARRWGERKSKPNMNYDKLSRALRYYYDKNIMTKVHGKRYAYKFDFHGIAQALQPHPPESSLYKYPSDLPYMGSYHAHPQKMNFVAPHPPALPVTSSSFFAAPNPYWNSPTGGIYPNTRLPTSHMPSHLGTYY
#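 His-tagged ERG Ets domain (1 uM in the protein solution; 300mM KCl, 50mM Tris-HCl, 1mM EDTA, 1mM DTT, pH 7.5) received compound, then a probe mix of 5 nM fluorescein-DNA and 100nM Texas-615-DNA. Fluorescence polarization was read for both dyes.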
# 12-LOX inh – inhibitors of human 12S-lipoxygenase ALOX12; P18054; purified 12hLO, xylenol orange hydroperoxide absorbance; Potency, µM (doses to about 108 µM), for inactives: top-dose activity change, negative = inhibition, hits mostly inhibitors; 580,000 tested, 1.1% active; further: potency means the concentration at half of the fitted maximal effect; on the % scale 0 is the no-effect control and ±100 the full control effect
#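 Purified human 12hLO at 150 nM in 25 mM Hepes, 0.01% Triton X-100, pH 7.0, preincubated 15 min at room temperature with compound. Reaction started with 40 uM arachidonic acid, 30 min at room temperature. Hydroperoxide measured by Fe-xylenol orange, 573/405 nm absorbance ratio.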
# An asterisk follows results filed as active; ? = inconclusive; . = no result shown; ! = a repeat was not active; [ ] = remark or other dose. Compounds with a hit are over-represented: about 2.7% of the library has one in this group of screens. Unless noted, the call rests on the fitted dose curve; in most records, active means well fitted curve in the direction sought with a large enough effect; inconclusive means small, poorly fitted or top-dose-only effect, or another doubt; inactive means no such curve, though single readings can be large; an effect the other way counts as inactive or inconclusive.
SMILES,Nrf2 block,A549 viability,Nrf2 ARE act,LDHA block,ERG-DNA inh,12-LOX inh
O=C(O)CCC(NC(=O)C12CC3CC(CC(C3)C1)C2)C(=O)O (stereo not drawn),.,.,.,-6,.,?
Cc1ccc2cc(C(=O)NCc3ccco3)[nH]c2c1,.,.,.,-1,.,?
S=C(NCCCCCNC(=S)Nc1cccc(Cl)c1)Nc1cccc(Cl)c1,.,.,.,2,.,?
CCCCC1CCC(C(=O)Nc2ccc(OC)c3ncccc23)CC1 (stereo not drawn),.,.,.,-30*,.,41%
O=S(=O)(O)c1cc(O)c2cc(Nc3ccccc3)ccc2c1,-2%,-5%,0%,21,0%,35µM*
COc1cc(CNC(=O)c2cnc3c(-c4cccc(C)c4)c(C)nn3c2C)cc(OC)c1OC,21µM*,0%,-1%,-1,-2%,?
CCCCCCCCC(=O)Nc1cccc(C)c1C,.,.,.,14,.,23%
COc1ccc(CN=C(N)N=C(N)N)cc1Cl,16µM*,-19%,0%,-2,1%,-15%
COc1ccc(CC(=O)Nc2nc(-c3ccccc3)c(C(C)=O)s2)cc1OC,?,-5%,3%,5,-5%,?
N#Cc1nc(-c2cccs2)oc1NCCN1CCCCC1,.,.,.,2,.,?
Cc1ccc2cc(C(=O)NCC3COc4ccccc4O3)c(C)nc2c1 (stereo not drawn),.,.,.,0,.,?
CC(=O)c1ccc(OCCC(=O)OCc2ccc(C#N)cc2F)cc1,.,.,.,-18,.,-6%
COc1cccc(C2C=C(c3ccc(OC)cc3OC)Nc3nnnn32)c1 (stereo not drawn),18µM*,?,3%,2,-28%,.
O=C(NNC(=S)NCc1ccccc1)c1ccc2c(c1)OCO2,?,17%,0%,-1,5%,8%
CN(C)c1ccc(C(=O)N2CCC3(CC2)NC(=O)N(Cc2ccc(F)cc2)C3=O)cc1,.,.,.,.,.,40%
COc1cc(CN2CCN(Cc3ccccc3C)CC2)cc(OC)c1O,.,.,.,49,.,1µM*
COCC(C)NC(=O)CCS(=O)(=O)c1nc(-c2ccc(OC)cc2)cc(C(F)(F)F)n1 (stereo not drawn),-11%,-2%,16µM*,-8,-4%,163%
O=C(CSc1nc2ccsc2c(=O)n1-c1cc(F)cc(F)c1)Nc1ccc2c(c1)OCCO2,.,.,.,0,.,-17%
N#Cc1nc(-c2ccccc2F)oc1NCc1ccc(Cl)cc1,.,.,.,-2,.,?
COc1cc(CCN(C(C)=O)C2C(=O)Nc3ccccc3N=C2c2ccc3c(c2)OCO3)cc(OC)c1 (stereo not drawn),.,.,0%,0,.,2µM*
COc1cccc(NS(=O)(=O)c2ccc3[nH]cc(C(=O)NC4CCCCC4)c(=O)c3c2)c1,?,4%,-2%,2,0%,?
CCOC(=O)c1sc2nc(CSc3ccccc3)nc(N3CCCN(C)CC3)c2c1C,1%,8%,0%,-15,0%,5.6µM*
CC1(C)CC(=O)C2=C(C1)NC1=C(C(=O)CC(C)(C)C1)C2c1ccc(C#N)cc1,.,.,.,-1,.,-21%
Cc1ccc(NC(=O)CSc2ncnc3ccccc23)cc1C,.,.,.,1,.,-14%
O=C(/C=C/c1ccc(-c2c(Cl)cccc2Cl)o1)c1ccc(Cl)cc1,.,.,.,5,.,?
SMILES,Nrf2 block,A549 viability,Nrf2 ARE act,LDHA block,ERG-DNA inh,12-LOX inh
O=C1C=C(O)c2cccc(O)c2C1=O,-27%,-23%,3%,16,1%,35µM*
CCCCOc1cccc(C(=O)NC(=S)Nc2cccc(C(F)(F)F)c2)c1,3%,13%,-1%,0,3%,32µM*
CC(NC(=O)CSc1ccc2ccccc2n1)C1CC1 (stereo not drawn),.,.,.,5,.,?
CCCc1cc(=O)oc2cc(OC(C)C(=O)NCc3ccccn3)ccc12 (stereo not drawn),.,.,.,9,.,-6%
CC1CCCN(S(=O)(=O)c2ccc(C(=O)Nc3nnc(-c4ccccn4)o3)cc2)C1 (stereo not drawn),13µM*,0%,2%,-3,7%,-1%
CCOc1ccccc1-c1c2cc(O)c(=O)cc-2oc2cc(O)c(O)cc12,?,18µM*,-1%,-10,?,.
CC(C)NC(=S)NC(c1ccccc1)(c1ccccc1)c1ccccc1,?,0%,0%,4,2%,40µM*
S=C(NCc1ccccc1)N/N=C/c1c2ccccc2c(Cl)c2ccccc12,.,.,.,-2,.,18µM*
CC(NC(=O)c1ccc2c(c1)NC(=O)CCS2)c1ccncc1 (stereo not drawn),.,.,.,2,.,8.9µM*
O=C(COc1ccc(Cl)cc1)Nc1ccc(C(=O)NCc2cccnc2)cc1,21µM*,-11%,-1%,-4,-1%,.
C[C@]12C=CC(=O)C=C1[C@@H](F)C[C@@H]1[C@@H]2[C@@H](O)C[C@@]2(C)[C@H]1CC[C@]2(O)C(=O)CO,.,.,.,.,.,-2%[22.9 µM]
O=C(CSc1nc2nc[nH]c2c(=O)[nH]1)c1ccc(F)cc1,.,.,.,-6,.,?
COc1ccc2cc3cc(C(=O)NCc4ccccn4)oc3nc2c1,-23%,1%,3%,-3,10%,2%
O=C(/C=C/c1ccco1)NCCc1ccc(F)cc1,?,-12%,14µM*,-9,7%,?
COc1cc(CNC(=O)c2cccc3c2CCN3C(=O)C2CC2)cc(OC)c1,.,.,.,.,.,49%
CCN1CCN(c2nc3ccccc3nc2C(C#N)S(=O)(=O)c2cccc(C)c2)CC1 (stereo not drawn),.,.,.,4,.,14µM*
O=C(/C=C\c1cccs1)c1c(O)ccc2ccc(=O)oc12,1%,-1%,11µM*,-6,4%,-16%
CCOC(=O)C1CCCN(Cc2ccc(OCc3ccccc3)cc2)C1 (stereo not drawn),-2%,9%,5%,-13,12%,0%
O=[N+]([O-])c1ccccc1C=NNc1ccccc1,-1%,-8%,6.3µM*,1,-5%,20µM*
CCCC(C)C(=O)Nc1nc(C)c(-c2csc(Nc3cc(Cl)ccc3C)n2)s1 (stereo not drawn),23µM*,-3%,0%,-2,-5%,-27%

# Compound activity from PubChem BioAssay.
